# High-throughput results (PubChem)
# Shown are actives, neighbours in structure and some others; about 9.3% of the full set was active somewhere.
# ELG1 genotox – qHTS screen for small molecules that induce genotoxicity in human embryonic kidney (HEK293T) cells expressing luciferase-tagged ELG1; HEK293T ELG1-luciferase reporter, luminescence, 16 h; Potency, µM (highest dose often 46 µM), for inactives: at the top dose activity change, positive = activation, hits mostly activators; 330,000 tested, 1.3% active; further: % of control where 0% means no effect; nearly all actives have a fitted effect of over 60% in size
#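 Quantitative HTS format in 1536-well plates. HEK293T ELG1-luciferase reporter cells receive test compound and are incubated 16 hr at 37 °C, 5% CO2; ONE-Glo added, 30 min room temperature, then luminescence read.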
# Rab9 prom act – qHTS Assay for Rab9 Promoter Activators. Huh7 Rab9 promoter-luciferase reporter, luminescence, 24 h. Potency, µM (highest dose often 9.22 µM), for inactives: at the top dose activation, negative = inhibition, actives largely listed as activators. 320,000 tested, 2.8% active. AID 485297, 2010; further: % of control where 0% means no effect; nearly all actives have a fitted effect of over 60% in size
#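 Quantitative HTS format; Huh7 Rab9-luciferase reporter cells (1500/well) receive compound 2 h post-plating, incubate 24 h at 37 °C, then get luciferase reagent for 10 min before luminescence reading.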
# FLuc counter – qHTS profiling assay for firefly luciferase inhibitor/activator using purifed enzyme and Km concentrations of substrates (counterscreen for miR-21 project). AID 588342, 2011. Potency, µM (highest dose often 57.5 µM), inactives show top-dose activity change, negative = inhibition, hits mostly inhibitors. Luciferin 4-monooxygenase (Photinus pyralis), P08659. 360,000 tested, 6.9% active. purified FLuc, Km substrates, luminescence inhibition;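 further: plate controls were vehicle for no effect and reference inhibitor for full effect; nearly all actives have a fitted effect of over 55% in size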
# Target sequence (P08659 whole entry, looked up): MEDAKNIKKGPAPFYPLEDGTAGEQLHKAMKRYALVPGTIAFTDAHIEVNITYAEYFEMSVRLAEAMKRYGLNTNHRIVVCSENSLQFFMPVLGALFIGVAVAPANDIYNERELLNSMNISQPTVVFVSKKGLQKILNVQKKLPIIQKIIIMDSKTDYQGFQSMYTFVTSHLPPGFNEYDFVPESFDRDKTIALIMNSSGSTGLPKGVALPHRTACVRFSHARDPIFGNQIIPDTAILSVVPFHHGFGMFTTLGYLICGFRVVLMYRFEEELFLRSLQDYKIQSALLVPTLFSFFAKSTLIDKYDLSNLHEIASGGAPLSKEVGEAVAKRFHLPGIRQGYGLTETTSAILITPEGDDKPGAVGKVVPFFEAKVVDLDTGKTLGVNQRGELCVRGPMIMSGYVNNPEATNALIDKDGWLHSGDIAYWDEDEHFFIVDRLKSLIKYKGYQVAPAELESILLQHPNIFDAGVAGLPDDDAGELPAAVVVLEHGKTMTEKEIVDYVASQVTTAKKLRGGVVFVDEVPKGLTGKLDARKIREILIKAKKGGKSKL
#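 Purified P. pyralis luciferase, 10 nM final, with Km-level 10 uM D-luciferin and 10 uM ATP in 50 mM Tris acetate pH 7.5, 10 mM Mg acetate, 0.01% Tween-20, 0.05% BSA; 6-point qHTS titration about 60 µM downward; luminescence read.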
# NPC1 promoter act – qHTS Assay for NPC1 Promoter Activators. Potency, µM (doses to about 9.22 µM), for the others: at the top dose activation, usual class: activators. 320,000 tested, 2.4% active. Huh7 NPC1 promoter luciferase reporter, 24 h. AID 485313, 2010; further: % of control where 0% means no effect; nearly all actives have a fitted effect of over 60% in size
#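 Luminescence from an NPC1 promoter-driven luciferase reporter in stably transfected Huh7 cells was measured after 24 h compound treatment at 37 °C, followed by 10 min ambient incubation with luciferase detection reagent.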
# SMN2 splice enh – qHTS Assay for Enhancers of SMN2 Splice Variant Expression; HEK293 SMN2-luciferase splicing reporter, luminescence, 30-36 h; Potency, µM (titrated, usually from 46.1 µM), for inactives: at the top dose activity change, positive = activation, usual class: activators; 210,000 tested, 2.8% active; AID 1458, 2008; further: % of control where 0% means no effect; nearly all actives have a fitted effect of over 55% in size
#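 qHTS luciferase splicing reporter: luminescence rises when SMN2 exon 7 is included in transfected HEK293 cells. Compound exposure lasted 30-36 h at 37C, with 4.5 mM final sodium butyrate as control, followed by a ONE-Glo read.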
# ELG1 repair inh – qHTS screen for small molecules that inhibit ELG1-dependent DNA repair in human embryonic kidney (HEK293T) cells expressing luciferase-tagged ELG1. HEK293T ELG1-luciferase reporter, luminescence, 16 h; DNA damage induced by 5-fluorouridine. 330,000 tested, 2.3% active. Potency, µM (titrated, usually from 46.1 µM), inactives show top-dose activity change, negative = inhibition, hits mostly inhibitors. AID 504467, 2011; further: on the % scale 0 is the no-effect control and ±100 the full control effect; nearly all actives have a fitted effect of over 55% in size
#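 HEK293T cells expressing luciferase-tagged ELG1 (2,000/well) received 5-Fluorouridine plus compound or DMSO for 16 hr at 37 °C. Luciferase was read by ONE-Glo luminescence after 30 min at room temperature.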
# * hit, by the source's call; ? = inconclusive; / = no result given; [ ] = another dose, or the depositor's remark. The call rests on the fitted dose curve; in most records, active means well fitted curve in the direction sought with a large enough effect; inconclusive means small, poorly fitted or top-dose-only effect, or another doubt; inactive means no such curve, though single readings can be large; an effect the other way counts as inactive or inconclusive. Potency means the concentration at half of the fitted maximal effect.
SMILES,ELG1 genotox,Rab9 prom act,FLuc counter,NPC1 promoter act,SMN2 splice enh,ELG1 repair inh
Cc1ccccc1N/N=C/c1c(C)nc2ccccn12,-4%,8%,12µM*,3%,/,2%
O=C(O)/C=C\c1ccc(O)c(O)c1,/,/,/,/,-2%[20.6 µM],/
O=C1c2cccc3cccc(c23)C(=O)N1CCc1ccccc1,4%,?,13µM*,26%,14µM*,?
O=C(OCc1csc(-c2ccccc2)n1)C1=NN(c2ccccc2)C(=O)CC1,9%,14%,?,12%,/,?
Cc1cc(NCc2ccccc2)n2ncnc2n1,0%,-1%,0%,-9%,-23%,-8%
COC(=O)c1ccc(COc2ccc(/C=N/N3CCN(C)CC3)cc2)cc1,?,1.1µM*,24µM*,?,5.6µM*,?
Oc1ccc(Nc2nc(-c3ccc(Cl)cc3)cs2)cc1,/,/,/,/,6%,/
Cc1cc2oc(C(=O)N(Cc3ccc(N(C)C)cc3)CC3CCCO3)c(C)c2cc1Cl (configuration not stated),/,/,0%,/,1%,/
C/C(=N\Nc1nccnc1Cl)c1ccc(O)c(C)c1,?,?,11µM*,?,/,?
CN(C)S(=O)(=O)c1ccc(C(=O)/C=C/c2cccnc2)cc1,-1%,13%,-2%,-4%,/,?
O=C(NCCN1C(=O)S/C(=C\c2ccc(OC(F)F)cc2)C1=O)C1=COCCO1,1%,-15%,?,-22%,/,-11%
Cc1ccc(C)c(CN2C(=O)c3ccccc3S(=O)c3ccc(C(=O)N(C)Cc4ccccc4)cc32)c1 (configuration not stated),/,/,-3%,/,-45%,/
NC(=O)C1=NOC(CNc2ncc(C(F)(F)F)cc2Cl)C1 (configuration not stated),23µM*,?,?,21%,9%,?
CCC1(c2ccccc2)NC(=O)N(CC(=O)NC2CCCCCC2)C1=O (configuration not stated),1%,/,/,/,/,11%
NNC(=O)c1ccc2ccccc2n1,1%,1%,-5%,1%,13%,?
O=C(CCN1C(=O)C2C3CCC(C3)C2C1=O)OCC(=O)c1ccccc1 (configuration not stated),0%,-2%,13µM*,-1%,/,3%
CC(=O)Nc1sc(N/N=C/c2ccccc2)nc1-c1ccc(C)cc1,4%,-2%,8.5µM*,-1%,/,?
Cc1ccc(NC(=O)O/N=C/c2c(C)nn(C(C)(C)C)c2C)cc1Cl,-12%,-44%,0.13µM*,-35%,/,?
Cn1cc(Cl)c(/C(N)=N/OC(=O)c2ccccc2C(F)(F)F)n1,21µM*,4.5µM*,12µM*,3.5µM*,/,?
CC1(C)CC(=O)C=C(NNC(=O)c2ccccc2O)C1,17%,3.2µM*,0.85µM*,?,18µM*,?
CCOc1ccc(NC(=S)NNc2ccnc3cc(Cl)ccc23)cc1,-15%,-11%,?,-7%,-67%,23µM*
O=C(N/N=C/c1ccco1)c1cc(C2CC2)nc2ccccc12,0%,0%,-2%,-2%,-5%,-2%
O=S(=O)(Nc1cccc(-c2ccc(N3CCOCC3)nn2)c1)c1ccccc1C(F)(F)F,/,/,7.6µM*,/,/,/
COc1ccccc1NC(=O)c1csc2c1CCCC2,0%,-1%,19µM*,0%,-18%,?
CCOC(=O)c1c(C)oc2nc(C)nc(NCCCN3CCN(c4cccc(C)c4)C(C)C3)c12 (configuration not stated),/,/,-9%,/,/,/
SMILES,ELG1 genotox,Rab9 prom act,FLuc counter,NPC1 promoter act,SMN2 splice enh,ELG1 repair inh
COc1ccc(-c2nc(C)c(CCNC(=O)c3cccc(C)c3)s2)cc1OC,/,/,24µM*,/,/,/
COc1ccc(C(=O)N/N=C/c2ccc(SC)cc2)cc1,-2%,3%,6.7µM*,6%,11%,11%
Oc1ccccc1/C=C/c1noc(-c2ccccc2O)n1,5.8µM*,14%,1.9µM*,?,?,?
CSc1ccccc1NC(=O)COC(=O)Cn1cc(C(F)(F)F)ccc1=O,-1%,-14%,/,-1%,/,23%
COc1ccccc1OCC(=O)N/N=C1\CCc2ccccc21,8.2µM*,2.8µM*,21µM*,26%,/,?
CCC/C=C(\CCC)C(NC(=O)C(C)(C)C)c1ccc(C(=O)OC)cc1 (configuration not stated),/,/,/,/,-21%,/
COc1ccc(-c2cc(C(=O)N3CCOCC3)c3ccccc3n2)cc1OC,-3%,-5%,?,-2%,/,-22%
Cc1ccc(C(=O)COC(=O)COc2ccccc2O)cc1C,1%,/,/,/,/,?
Cn1c(C(=O)Nc2ccccc2)cc2sccc21,?,?,13µM*,?,?,?
CN(c1cccc(NC(=O)Nc2cccc(Cl)c2)c1)S(C)(=O)=O,0%,-1%,17µM*,15%,-30%,19%
CCOc1ccc(NC(=O)COc2ccc(C(=O)NCC3CCCO3)cc2OC)cc1 (configuration not stated),-3%,6%,-8%,0%,/,-8%
COc1ccc(OC)c(CCNc2ncnc3onc(-c4ccc(F)cc4)c23)c1,/,/,-11%,/,/,/
O=C(c1ccccc1)c1cn[nH]c1-c1ccccc1O,0%,-8%,-8%,-4%,-6%,1%
